PubChem BioAssay AID720517 (National Center for Advancing Translational Sciences (NCATS), 2013)
Results filed as inconclusive are left out. A call without a number means that no potency is given here. Activity calls are given as the source filed them. Calls come from the whole dose curve; as a rule, active = well fitted activation curve with a large enough effect; inconclusive = small, poorly fitted or top-dose-only effect; inactive = flat fitted curve, though single readings scatter.

Assay: qHTS for Inhibitors of Cell Surface uPA Generation: FP59 Counterscreen for Cherry-picked Compounds
Details: FP59 anthrax toxin cytotoxicity counterscreen, cells; series mostly up to 115 µM

Compound	Potency
CC1CC(C)CN(CCCNC(=O)CN2C(=O)CSc3ccc(S(=O)(=O)N4CCOCC4)cc32)C1 (centres undefined)	inactive
CCCCN(CC(=O)NCc1ccc(F)cc1)C(=O)c1ccco1	inactive
CC(C)(C)OC(=O)N(Cc1ccccc1)Cc1ccccc1OCc1cccc(NC(=O)C2CC2)c1	inactive
CCN(CC)CCCNC(=O)c1cn(C)c(=O)c2c1c1ccccc1n2C	inactive
